Reference: PubChem BioAssay (NCATS)
Where “and” joins values, the source holds several entries; their conditions need not be identical. Identical values can stand only once. Inconclusive results are not listed. Calls of active or inactive are those of the source. Unless noted, calls follow the shape of the dose curve; as a rule, active = well fitted curve in the direction sought with a large enough effect; inconclusive = small, poorly fitted or top-dose-only effect, or another doubt; inactive = no such curve, though single readings can be large; an effect the other way counts as inactive or inconclusive.

Tests used:
[1] = AP1 Signaling Pathway (AID 357; active = well fitted curve in either direction with a large enough effect, not every such curve was filed as active;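 also: ME-180 reporter cells stimulated with EGF at its EC50 level; % is scaled to controls: 0 for no effect and ±100 for the full control effect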)
Method in brief: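 First, ME-180 AP-1-bla cells were cultured overnight at 37 °C in low-serum Opti-MEM. Next, titrated compounds with EC50 EGF were incubated 5 hours. Finally, CCF4 was added for 2.5 hours and the 460/530 nm ratio recorded.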

[2] = molecular target: Cytochrome P450 1A2 (Homo sapiens) (UniProt P05177); test: p450-cyp1a2 (AID 410; calls by dose curve; also: potency is read from the fitted curve at half-maximal effect;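 as to activity change, negative = inhibition: -100% = full effect of reference inhibitor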)
Method in brief: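 Human CYP1A2 (20nM) demethylated Luciferin-ME at its Km (100uM) in 100mM KPO4. After 10 min compound preincubation, NADPH regeneration ran the reaction 60 min at room temperature. Luciferin was read by luminescence, normalized to 57 uM furafylline.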

[3] = NFAT Signaling Pathway (AID 444; active = well fitted curve in either direction with a large enough effect, not every such curve was filed as active;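 also: carbachol stimulus at about its EC50 of 1 µM final; % is scaled to controls: 0 for no effect and ±100 for the full control effect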); conditions: Jurkat NFAT-bla M1, carbachol, beta-lactamase ratio, 5 h; at 38 µM (top of the series)
Method in brief: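 Jurkat cells with NFAT-driven β-lactamase reporter and co-expressed M1 receptor, stimulated with carbachol (final 1 uM, ~EC50), compound titration, 5 h at 37 °C. CCF4 loaded 1 h at RT; 460/530 nm ratio gave %activity and AC50.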

[4] = Stat Signaling Pathway (AID 446; active = well fitted curve in either direction with a large enough effect, not every such curve was filed as active;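 also: ME-180 cervical cancer cells given 40 pM IL-6 alongside compound; SIE-controlled beta-lactamase reporter measured as 460/530 nm FRET emission ratio; % is scaled to controls: 0 for no effect and ±100 for the full control effect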)
Method in brief: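 ME-180 cells carrying a SIE-driven beta-lactamase reporter are stimulated with 40 pM IL-6 for 5 h at 37C in the presence of compound. The 460/530 nm FRET substrate ratio is read after 2.5 h at RT. Data are normalised to 300 pM IL-6 and to 125 nM JAK inhibitor controls.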

[5] = molecular target: Glucocorticoid receptor (Homo sapiens) (UniProt P04150); test: GR-GFP Redistribution (AID 450;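 active = compounds whose dose series gives a full or clear partial fitted curve of increased nuclear translocation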; also: potency is read from the fitted curve at half-maximal effect); conditions: U2OS GR-GFP nuclear translocation, laser cytometry, 2 h
[6] = molecular target: Glucocorticoid receptor (Homo sapiens) (UniProt P04150); test: GR-EFC Redistribution (AID 451; calls by dose curve; also: potency is read from the fitted curve at half-maximal effect); conditions: CHO-K1 GR-EFC translocation, beta-gal luminescence, 2 h
Method in brief: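 CHO-K1 cells expressing nuclear EA and GR-ED fragments of b-gal; compounds titrated up to 46 uM final, 2 h at 37 C. GR nuclear translocation read as complemented b-gal luminescence after 1 h RT detection.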

[7] = molecular target: Mitogen-activated protein kinase 10 (Mus musculus) (UniProt Q61831); test: JNK3 AlphaScreen Assay (AID 530; active = well fitted curve in either direction with a large enough effect, not every such curve was filed as active;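 also: kinase came from lysate of stimulated human HepG2 cells; signal reports phosphorylation of biotinylated GST-cJun 1-79 at Ser73 with 10 µM ATP; % is scaled to controls: 0 for no effect and ±100 for the full control effect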)
Method in brief: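 qHTS format: compounds tested as titrations against IL-1beta/TNF-alpha-activated HepG2 lysate JNK3 with biotin-GST-cJun substrate and 10 uM ATP at room temperature. Loss of anti-phospho-cJun AlphaScreen signal indicates inhibition.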

[8] = molecular target: 3',5'-cyclic-AMP phosphodiesterase 4B (Homo sapiens) (UniProt Q07343); test: qHTS Assay for Inhibitors of PDE-IV (AID 607; active = well fitted activation curve with a large enough effect in the main read-out, with a control signal flat, not every such curve was filed as active; also: % of control where 0% means no effect)
Method in brief: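 HEK293 ACTOne cells with CNG channel (1000/well), endogenous PDE4; membrane potential dye, compounds up to 22.9 uM final. Fluorescence Ex 535/Em 590; RO 20-1724 (100 uM final) as reference.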

[9] = molecular target: Guanine nucleotide-binding protein G(i) subunit alpha-1 (Homo sapiens) (UniProt P63096); test: qHTS Assay for Inhibitors of RGS12 GoLoco Motif Activity (Green Fluorophore) (AID 879);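 also: 0% = labeled peptide with Gαi1 and full inhibition = labeled peptide alone without protein; negative values mean loss of peptide binding seen as reduced polarization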
Method in brief: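 Fluorescence polarization assay: 50 nM Gαi1 with 10 nM FITC-labeled RGS12 GoLoco peptide in 10 mM Tris pH 7.5, 150 mM NaCl, 0.1 mM GDP, 0.05% NP40, 10 min at room temperature with compound.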

[10] = molecular target: Pyruvate kinase (Leishmania mexicana) (UniProt Q27686); test: qHTS Validation Assay for Inhibitors of Leishmania Mexicana Pyruvate Kinase (AID 945);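 also: 0% = DMSO only neutral control wells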
Method in brief: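 Read-out: luminescence from PKLight stop/detection reagent, data normalized to DMSO. Reaction: 0.2 nM E451W LmPYK, 0.5 mM PEP, 0.1 mM ADP, pH 7.2, 1 h room temperature.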

[11] = molecular target: Pyruvate kinase PKM (Homo sapiens) (UniProt P14618); test: qHTS Assay for Activators of Human Muscle Pyruvate Kinase (AID 954; active = well fitted curve in the direction sought with a large enough effect, not every such curve was filed as active;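 also: 0% = uninhibited enzyme and -100% = no enzyme or full thiadiazolimine inhibition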)
Method in brief: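 Purified human PKM2 (0.1 nM) with 0.5 mM PEP (Km) and 0.1 mM ADP in 50 mM imidazole pH 7.2, KCl, MgCl2, 1 h at room temperature; ATP formed read by coupled luciferase luminescence. Normalized to no-enzyme/110 uM thiadiazolimine inhibition; 0.3 nM enzyme column for activation.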

[12] = molecular target: Alpha-galactosidase (Coffea arabica) (UniProt Q42656); test: Counterscreen for Glucocerebrosidase Inhibitors: qHTS Assay for Coffee Bean alpha-Galactosidase at pH 4.5 (AID 957);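 also: plate controls were enzyme alone for no effect and no enzyme for full effect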
Method in brief: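 Green coffee bean enzyme (2 nM final) was incubated with compounds (0.7 nM to 77 uM) and 4-methylumbelliferyl alpha-D-galactopyranoside (80 uM final) in 50 mM citric acid, 0.005% Tween-20, pH 4.5, 20 min at room temperature; AC50 from Hill fits.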

[13] = molecular target: Alpha-galactosidase A (Homo sapiens) (UniProt P06280); test: Counterscreen for Glucocerebrosidase Inhibitors: qHTS Assay for Human alpha-Galactosidase at pH 4.5 (AID 992); also: 0% is about no effect
Method in brief: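 Human enzyme (2 nM) with 80 uM 4-methylumbelliferyl alpha-D-galactopyranoside in 50 mM citric acid, 0.005% Tween-20, pH 4.5, 20 min at room temperature. Compounds 0.7 nM–77 uM; fluorescence Ex 365/Em 440 after pH 10 stop; AC50 from Hill fits.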

[14] = molecular target: alpha-glucosidase (Oryza sativa, rice) (UniProt Q653V4); test: Counterscreen for Glucocerebrosidase Inhibitors: qHTS Assay for Rice alpha-Glucosidase at pH 5.0 (AID 997);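 also: 0% = full activity with enzyme and -100% = basal without enzyme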
Method in brief: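 Rice alpha-glucosidase (4 nM final) with 400 uM 4-methylumbelliferyl-alpha-D-glucopyranoside in citrate buffer pH 5.0, 20 min at room temperature, stopped at pH 10; fluorescence 365/440 nm, compounds 0.7 nM–77 uM, AC50 from Hill fits.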

[15] = molecular target: Alpha-galactosidase (Coffea arabica) (UniProt Q42656); test: Counterscreen for Glucocerebrosidase Inhibitors: qHTS Assay for Coffee Bean alpha-Galactosidase at pH 5.9 (AID 998);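 also: plate controls were uninhibited enzyme for no effect and no-enzyme basal signal for full effect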
Method in brief: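 Green coffee bean enzyme (2 nM) with 4-methylumbelliferyl alpha-D-galactopyranoside (80 uM) in 50 mM citric acid, 0.005% Tween-20, pH 5.9, 20 min at room temperature; compounds 0.7 nM–77 uM. Stopped at pH 10, fluorescence Ex365/Em440; Hill-fit AC50.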

[16] = qHTS Assay for Lipid Storage Modulators (AID 1519; calls by dose curve); conditions: Drosophila S3 cells, BODIPY lipid droplet/cell ratio, laser cytometry, cells loaded with oleic acid
Method in brief: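 Cells seeded at 5,000 per well were treated with compounds over a concentration series and loaded with oleic acid (400 uM, as added). Lipid droplet fluorescence (488 nm excitation, 500-530 nm channel) was read by laser-scanning cytometry and normalized to 20 uM Triacsin C.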

[17] = molecular target: Ubiquitin carboxyl-terminal hydrolase 1 (Homo sapiens) (UniProt O94782); test: Inhibitors of USP1/UAF1: Pilot qHTS (AID 504865);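 also: rhodamine fluorescence freed from ubiquitin-rhodamine substrate followed over time; top concentration of the series differs between compounds; % is scaled to controls: 0 for no effect and ±100 for the full control effect; nearly all actives have a fitted effect of over 35% in size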
Method in brief: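 1nM USP1/UAF1 + cpd, 15 min RT; start w/ Ub-Rho 150nM final; kinetic FL 480/540 nm, 6 reads q60 s. Buffer 50mM HEPES pH 7.8, 0.5mM EDTA, 1mM TCEP, 0.01% Tween-20, 0.1 mg/ml BSA.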

[18] = molecular target: DNA dC->dU-editing enzyme APOBEC-3G (Homo sapiens) (UniProt Q9HC16); test: qHTS for inhibitors of Vif-A3G interactions: Validation (AID 588379); also: 0% is about no effect
Method in brief: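 HeLa cells stably expressing Vif and A3G-eYFP, 700 cells/well, incubated overnight at 37 deg C, then exposed to compound overnight at 37 deg C. Inhibition of Vif-mediated degradation read as increased yellow fluorescence (Ex 488/Em 500-530) by laser-scanning cytometry.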

[19] = tested on: Zika virus NS2B-NS3 protease; test: Primary screen GU AMC qHTS for Zika virus inhibitors (AID 1347154);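 also: 0% = no-inhibitor control and -100% = no-enzyme control; nearly all actives have a fitted effect of over 70% in size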
Method in brief: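 Unlinked Zika NS2B hydrophilic domain–NS3 protease complex at 25 nM in 10 mM Tris-HCl pH 8.0, 0.01% Tween 20, with an AMC peptide substrate. Fluorescence change (340/450 nm) over 15 min at room temperature, normalized to controls, fitted to 4-parameter Hill.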

[20] = Primary qHTS for small molecule stabilizers of the endoplasmic reticulum resident proteome: Secreted ER Calcium Modulated Protein (SERCaMP) assay (AID 1508630); also: % is scaled to controls: 0 for no effect and ±100 for the full control effect
Method in brief: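 GLuc-SERCaMP-expressing SH-SY5Y cells, pretreated 16 h with compound, are challenged with thapsigargin to empty ER calcium stores; after 4 h, coelenterazine is added directly to the medium and luminescence is imaged.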

[21] = measured here: cell count channel max response
[22] = measured here: lipid channel max response

Sequence of Ubiquitin carboxyl-terminal hydrolase 1 (Homo sapiens) (O94782 whole entry, looked up): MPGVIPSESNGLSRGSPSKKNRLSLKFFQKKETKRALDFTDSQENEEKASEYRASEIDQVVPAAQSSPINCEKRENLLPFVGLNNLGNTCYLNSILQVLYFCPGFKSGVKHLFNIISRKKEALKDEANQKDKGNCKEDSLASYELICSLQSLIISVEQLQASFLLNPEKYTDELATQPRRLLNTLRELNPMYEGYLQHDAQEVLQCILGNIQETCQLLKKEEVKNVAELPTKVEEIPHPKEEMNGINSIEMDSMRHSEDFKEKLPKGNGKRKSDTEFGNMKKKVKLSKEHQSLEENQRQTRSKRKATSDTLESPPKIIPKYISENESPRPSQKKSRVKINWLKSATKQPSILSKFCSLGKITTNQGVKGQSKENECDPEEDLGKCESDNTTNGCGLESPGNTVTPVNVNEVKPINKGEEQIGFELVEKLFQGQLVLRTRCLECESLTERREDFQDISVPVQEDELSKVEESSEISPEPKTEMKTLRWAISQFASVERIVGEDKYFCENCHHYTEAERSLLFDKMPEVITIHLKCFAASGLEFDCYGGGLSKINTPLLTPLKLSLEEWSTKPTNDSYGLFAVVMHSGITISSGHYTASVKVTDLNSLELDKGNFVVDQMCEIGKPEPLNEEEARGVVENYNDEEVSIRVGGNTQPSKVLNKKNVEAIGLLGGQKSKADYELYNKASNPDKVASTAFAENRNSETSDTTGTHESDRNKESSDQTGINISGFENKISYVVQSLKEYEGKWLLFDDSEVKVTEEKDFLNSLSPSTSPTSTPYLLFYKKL
Sequence of 3',5'-cyclic-AMP phosphodiesterase 4B (Homo sapiens) (Q07343 whole entry, looked up): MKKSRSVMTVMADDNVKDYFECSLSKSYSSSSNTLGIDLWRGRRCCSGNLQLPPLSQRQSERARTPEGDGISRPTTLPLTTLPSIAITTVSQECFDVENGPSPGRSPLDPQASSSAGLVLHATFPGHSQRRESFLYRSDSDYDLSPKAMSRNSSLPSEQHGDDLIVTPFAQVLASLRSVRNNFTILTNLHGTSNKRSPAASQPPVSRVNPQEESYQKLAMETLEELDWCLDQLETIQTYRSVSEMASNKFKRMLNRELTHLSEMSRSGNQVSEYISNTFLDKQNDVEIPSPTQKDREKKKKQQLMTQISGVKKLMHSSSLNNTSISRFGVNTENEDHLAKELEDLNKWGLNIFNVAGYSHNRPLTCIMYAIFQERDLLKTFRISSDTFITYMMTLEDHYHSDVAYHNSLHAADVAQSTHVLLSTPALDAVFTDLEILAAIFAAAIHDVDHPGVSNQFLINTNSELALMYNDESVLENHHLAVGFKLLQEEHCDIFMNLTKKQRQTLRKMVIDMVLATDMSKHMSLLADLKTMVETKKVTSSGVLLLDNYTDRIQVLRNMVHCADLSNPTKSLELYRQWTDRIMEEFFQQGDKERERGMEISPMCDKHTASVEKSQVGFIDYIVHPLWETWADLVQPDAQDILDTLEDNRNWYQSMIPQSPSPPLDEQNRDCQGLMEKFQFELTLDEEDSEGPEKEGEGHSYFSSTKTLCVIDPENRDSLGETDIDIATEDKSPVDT
Sequence of DNA dC->dU-editing enzyme APOBEC-3G (Homo sapiens) (Q9HC16 whole entry, looked up): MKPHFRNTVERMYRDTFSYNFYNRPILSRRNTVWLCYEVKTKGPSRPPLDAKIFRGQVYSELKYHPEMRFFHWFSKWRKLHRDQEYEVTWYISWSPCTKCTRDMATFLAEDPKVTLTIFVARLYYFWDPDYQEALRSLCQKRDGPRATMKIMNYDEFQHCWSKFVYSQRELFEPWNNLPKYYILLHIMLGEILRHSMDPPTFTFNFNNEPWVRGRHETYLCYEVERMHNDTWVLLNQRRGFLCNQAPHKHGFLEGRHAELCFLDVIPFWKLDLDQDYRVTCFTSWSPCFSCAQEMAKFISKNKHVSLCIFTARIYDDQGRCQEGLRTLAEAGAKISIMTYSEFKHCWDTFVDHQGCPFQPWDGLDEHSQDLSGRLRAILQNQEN
Sequence of Cytochrome P450 1A2 (Homo sapiens) (P05177 whole entry, looked up): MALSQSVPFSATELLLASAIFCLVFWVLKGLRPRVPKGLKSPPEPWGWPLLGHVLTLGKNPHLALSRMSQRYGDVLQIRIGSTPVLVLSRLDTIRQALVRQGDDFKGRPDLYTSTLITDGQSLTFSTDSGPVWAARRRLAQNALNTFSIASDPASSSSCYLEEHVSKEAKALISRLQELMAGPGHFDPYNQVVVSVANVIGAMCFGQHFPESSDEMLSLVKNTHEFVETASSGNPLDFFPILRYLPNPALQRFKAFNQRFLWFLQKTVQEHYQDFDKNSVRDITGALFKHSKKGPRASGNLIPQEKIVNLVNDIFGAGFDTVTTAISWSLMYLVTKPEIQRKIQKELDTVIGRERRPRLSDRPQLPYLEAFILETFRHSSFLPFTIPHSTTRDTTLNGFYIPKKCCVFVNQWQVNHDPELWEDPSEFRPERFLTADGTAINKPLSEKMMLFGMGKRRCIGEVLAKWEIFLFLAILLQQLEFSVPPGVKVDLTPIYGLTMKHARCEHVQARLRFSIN
Sequence of Glucocorticoid receptor (Homo sapiens) (P04150 whole entry, looked up, the tested form may be a part): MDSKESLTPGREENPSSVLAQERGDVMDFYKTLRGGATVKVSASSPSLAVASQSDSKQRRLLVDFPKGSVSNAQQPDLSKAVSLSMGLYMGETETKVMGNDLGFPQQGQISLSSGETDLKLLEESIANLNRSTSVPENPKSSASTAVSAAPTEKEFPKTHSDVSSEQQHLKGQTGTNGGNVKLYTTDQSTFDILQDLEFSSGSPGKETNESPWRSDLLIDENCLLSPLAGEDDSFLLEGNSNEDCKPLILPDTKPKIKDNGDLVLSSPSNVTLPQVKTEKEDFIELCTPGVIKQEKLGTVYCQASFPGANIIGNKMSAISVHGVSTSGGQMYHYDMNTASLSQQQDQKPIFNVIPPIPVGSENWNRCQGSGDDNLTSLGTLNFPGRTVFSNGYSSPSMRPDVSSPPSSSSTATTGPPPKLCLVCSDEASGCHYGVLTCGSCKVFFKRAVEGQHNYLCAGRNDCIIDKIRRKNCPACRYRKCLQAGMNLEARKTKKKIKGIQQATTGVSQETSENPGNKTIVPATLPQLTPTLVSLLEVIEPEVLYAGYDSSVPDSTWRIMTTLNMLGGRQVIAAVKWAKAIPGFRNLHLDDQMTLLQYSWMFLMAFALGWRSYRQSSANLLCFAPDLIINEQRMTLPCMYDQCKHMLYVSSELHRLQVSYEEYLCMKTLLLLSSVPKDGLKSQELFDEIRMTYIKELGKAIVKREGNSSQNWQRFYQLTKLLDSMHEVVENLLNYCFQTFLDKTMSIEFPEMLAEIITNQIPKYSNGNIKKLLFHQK
Sequence of Alpha-galactosidase (Coffea arabica) (Q42656 whole entry, looked up): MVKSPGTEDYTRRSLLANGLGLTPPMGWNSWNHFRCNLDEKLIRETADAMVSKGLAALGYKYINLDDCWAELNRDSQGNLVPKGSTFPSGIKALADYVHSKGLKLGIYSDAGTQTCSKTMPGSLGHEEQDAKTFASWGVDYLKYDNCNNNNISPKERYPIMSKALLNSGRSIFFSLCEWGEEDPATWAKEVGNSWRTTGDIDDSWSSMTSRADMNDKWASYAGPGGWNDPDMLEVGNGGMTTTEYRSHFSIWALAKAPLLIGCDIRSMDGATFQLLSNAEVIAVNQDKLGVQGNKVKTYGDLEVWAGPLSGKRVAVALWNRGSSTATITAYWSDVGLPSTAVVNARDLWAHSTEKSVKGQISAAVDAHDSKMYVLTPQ
Sequence of Pyruvate kinase (Leishmania mexicana) (Q27686 2-499 E452W): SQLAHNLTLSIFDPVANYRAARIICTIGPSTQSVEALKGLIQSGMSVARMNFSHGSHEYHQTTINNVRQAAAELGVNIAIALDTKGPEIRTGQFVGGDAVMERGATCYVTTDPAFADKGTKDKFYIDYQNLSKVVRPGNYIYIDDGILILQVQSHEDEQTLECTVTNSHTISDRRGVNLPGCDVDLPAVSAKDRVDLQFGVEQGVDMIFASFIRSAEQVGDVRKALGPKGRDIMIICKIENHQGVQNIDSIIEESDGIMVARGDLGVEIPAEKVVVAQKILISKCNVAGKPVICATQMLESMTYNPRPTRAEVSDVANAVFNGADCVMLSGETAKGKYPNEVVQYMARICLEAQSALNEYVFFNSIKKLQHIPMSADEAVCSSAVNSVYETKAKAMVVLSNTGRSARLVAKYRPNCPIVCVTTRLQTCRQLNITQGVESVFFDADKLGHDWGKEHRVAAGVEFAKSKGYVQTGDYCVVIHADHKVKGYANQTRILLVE
Sequence of Pyruvate kinase PKM (Homo sapiens) (P14618 whole entry, looked up): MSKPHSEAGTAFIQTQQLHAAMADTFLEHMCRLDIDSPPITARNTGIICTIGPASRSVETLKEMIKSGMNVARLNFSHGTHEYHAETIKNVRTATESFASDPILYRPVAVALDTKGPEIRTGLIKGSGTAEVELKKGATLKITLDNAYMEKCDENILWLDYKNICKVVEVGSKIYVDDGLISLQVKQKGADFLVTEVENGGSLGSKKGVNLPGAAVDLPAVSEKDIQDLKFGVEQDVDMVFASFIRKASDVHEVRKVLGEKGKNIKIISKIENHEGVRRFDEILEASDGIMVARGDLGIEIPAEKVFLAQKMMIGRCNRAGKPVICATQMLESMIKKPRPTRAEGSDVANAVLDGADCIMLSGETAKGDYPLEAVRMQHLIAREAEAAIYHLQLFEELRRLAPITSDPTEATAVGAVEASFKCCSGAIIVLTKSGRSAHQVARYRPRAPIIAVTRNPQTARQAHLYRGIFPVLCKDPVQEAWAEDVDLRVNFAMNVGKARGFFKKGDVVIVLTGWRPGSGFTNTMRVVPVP
Sequence of Guanine nucleotide-binding protein G(i) subunit alpha-1 (Homo sapiens) (P63096 whole entry, looked up): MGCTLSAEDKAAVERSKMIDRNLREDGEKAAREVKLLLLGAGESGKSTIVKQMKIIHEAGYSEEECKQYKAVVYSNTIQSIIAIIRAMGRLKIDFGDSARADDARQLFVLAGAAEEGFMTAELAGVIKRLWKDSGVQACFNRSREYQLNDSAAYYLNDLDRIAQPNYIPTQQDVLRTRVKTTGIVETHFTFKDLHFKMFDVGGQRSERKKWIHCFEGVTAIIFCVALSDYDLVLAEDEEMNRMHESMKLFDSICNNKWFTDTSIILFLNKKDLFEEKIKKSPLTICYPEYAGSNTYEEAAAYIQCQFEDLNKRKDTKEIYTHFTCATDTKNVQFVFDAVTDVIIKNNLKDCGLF

CC(C)(C)c1o[nH]c(=O)c1C[C@H](N)C(=O)O
-7.92%: max response [16, 21]
-7.95%: max response [16, 22]
inactive: outcome [1] | Potency [2] | activity change, negative = inhibition [3] -2.55% | outcome [4] | Potency [5] > 46 µM | Potency [6] > 46 µM | outcome [7] | Potency [8] | outcome [9] | outcome [10] | outcome [11] | outcome [12] | outcome [13] | outcome [14] | outcome [15] | activity change, negative = inhibition ([16]; at 57.5 µM (top of the series)) 1.88% | Potency [17] | Potency [18] | Potency [19]

CS(=O)(=O)Nc1ccc(Cc2noc(-c3ccc4[nH]cc(CCN)c4c3)n2)cc1
active: Potency [2] 0.0316 µM
inactive: Potency [5] > 46 µM | Potency [6] > 46 µM | Potency [17] | Potency [18] | Potency [19] | Potency [20]

CCOC(=O)c1ncn2c1CN(C)C(=O)c1cc(N=[N+]=[N-])ccc1-2
inactive: Potency [19] | Potency [20]

CN1[C@@H]2CC[C@H]1CC(OC(=O)N1Cc3ccccc3NC1=O)C2 (stereo partly specified)
inactive: Potency [19] | Potency [20]

Cc1ccc2cc3c(ccc4ccccc43)c3c2c1CC3
inactive: Potency [19] | Potency [20]

CN(C(=O)Cc1ccc(Cl)c(Cl)c1)[C@H](CN1CCCC1)c1cccc(N=C=S)c1
inactive: Potency [5] > 46 µM | Potency [6] > 46 µM | outcome [7] | Potency [8] | Potency [18] | Potency [19] | Potency [20]

CC1OC(=O)C(C(C)C)NC(=O)C(C(C)C)OC(=O)C(C(C)C)NC(=O)C(C)OC(=O)C(C(C)C)NC(=O)C(C(C)C)OC(=O)C(C(C)C)NC(=O)C(C)OC(=O)C(C(C)C)NC(=O)C(C(C)C)OC(=O)C(C(C)C)NC1=O (stereo unspecified)
inactive: Potency [19] | Potency [20]

O[C@H]1CCCC[C@H]1N1CCC(c2ccccc2)CC1
-12.1% and 1.1%: max response [16, 21]
inactive: outcome [1] | outcome [4] | Potency [5] > 20.6 µM and > 46 µM | Potency [6] > 20.6 µM and > 46 µM | outcome [7] | Potency [8] | activity change, negative = inhibition ([16]; at 25.7 µM (top of the series)) 0.444% | activity change, negative = inhibition ([16]; at 57.5 µM (top of the series)) 0.117% | Potency [17] | Potency [18] | Potency [19]
-11.1% and -2.26%: max response [16, 22]

Clc1ccc(C2=CCC[C@H]3CC[C@@H]2N3)cn1
inactive: Potency [5] > 46 µM | Potency [6] > 46 µM | outcome [7] | Potency [17] | Potency [18] | Potency [19] | Potency [20]
active: Potency [2] 15.8 µM

CNCCc1cnc[nH]1
inactive: Potency [2] | Potency [5] > 46 µM | Potency [6] > 46 µM | Potency [17] | Potency [18] | Potency [19] | Potency [20]
